According to PubChem BioAssay AID2315 (National Center for Advancing Translational Sciences (NCATS), 2010):
“And” between values parts separate entries of the source, which are not always exact repeats. Equal entries are not always repeated. About 27,000 (9.3%) of roughly 290,000 compounds were called active. No stated cut-off is given here; in the data, active means inhibition mostly above about 28% (no sharp cut-off); inactive means mostly below about 43%. The list comes from a sample in which actives are over-represented; it also holds similar structures and randomly drawn compounds.

experiment: A qHTS for Small Molecule Inhibitors of Shiga Toxin; settings: Vero cells, Shiga toxin protein synthesis inhibition reporter; at 38.7 µM, stronger effect = higher value; further: 0% is about no effect

| Structure (SMILES) | inhibition |
| --- | --- |
| Cc1ccc(NC(=O)NCC(c2cccnc2)N2CCOCC2)cc1 (configuration not stated) | -5.81% (inactive) |
| Cc1cc(C)nc(NC(=O)/C=C/c2ccc(Cl)cc2)n1 | 41.9% (inactive) |
| O=C(COc1ccc2c(c1)CCC2)N1CCN(c2ccc(F)cc2)CC1 | -11.3% (inactive) |
| O=c1c2c(nc3n1CCCCC3)sc1c(O)cccc12 | 20.9% (inactive) |
| O=C(CCNC(=O)C1CCN(S(=O)(=O)c2ccccc2)CC1)NC1CC1 | -1.38% (inactive) |
| O=C(Nc1ccc2c(c1)OCCO2)c1ccncc1 | 117% (active) |
| O=C(OCc1ccc(-c2ccccc2)cc1)c1cccc(O)c1 | 80.8% (active) |
| CCc1ccc(OC(C)C(=O)Nc2ccc(S(=O)(=O)Nc3cc(C)on3)cc2)cc1 (configuration not stated) | -9.78% (inactive) |
| O=C(Nc1ccccc1)Nc1ccccc1C(=O)NCc1ccco1 | 17.2% (inactive) |
| COc1cccc(N2CCN(c3ccc4nnc(CCC(=O)N5CCN(C)CC5)n4n3)CC2)c1 | -1.7% (inactive) |
| Cc1ccc(NC(=O)/C(=C\c2ccccc2)NC(=O)c2ccco2)cc1 | 15.6% (inactive) |
| Cc1cccc(/C=N/NC(=O)CNc2cccc3ccccc23)n1 | 70.6% (active) |
| Cc1c(CCC(=O)O)c(=O)oc2cc3occ(-c4ccccc4)c3cc12 | -11.6% (inactive) |
| Cc1ccc2[nH]c3c(=O)n(CC(=O)NCCc4ccc(Cl)cc4)ncc3c2c1 | 21.6% (inactive) |
| Cc1ccc(-n2ncc3c(Nc4cccc(C(=O)O)c4)ncnc32)cc1 | 76.6% (active) |
| Cc1cc(S(=O)(=O)NCC(C)C)ccc1OCC(=O)NC1CC1 | -1.92% (inactive) |
| COc1ccccc1OCc1nc2ccccc2s1 | 63.5% (active) |
| COc1ccc(CN2CC(C(=O)NCCc3ccc(Cl)cc3)CC2=O)cc1 (configuration not stated) | -11.7% (inactive) |
| Cc1nnc2n1N=C(c1ccccc1)CS2 | -5.72% (inactive) |
| CC(=O)NC(CC(=O)O)c1ccc(F)cc1 (configuration not stated) | -5.08% (inactive) |
| C[N+](C)(C)CCNC(=O)c1cc[n+](Cc2ccccc2)c(/C=N/O)c1 | -12.2% (inactive) |
| COCCNC(=O)CCCN1C(=O)c2ccccc2Sc2ncccc21 | -19.8% (inactive) |
| NC(=O)Nc1ccccc1C(=O)NCCc1ccccc1 | 83.7% (active) |
| COc1cccc(OC)c1C(=O)Nc1c(C(=O)N2CCN(c3ccccn3)CC2)oc2ccccc12 | 3.52% (inactive) |
| CN(C)S(=O)(=O)N1CCC(Oc2cccc(C(=O)NCCCC3CCCC3)c2)CC1 | 56.6% (active) |

| Structure (SMILES) | inhibition |
| --- | --- |
| CCc1ccc(S(=O)(=O)Nc2cc3c(cc2N2CCCCC2)n(C)c(=O)c(=O)n3C)cc1 | -14.2% (inactive) |
| O=C(Nc1cccc2cccnc12)c1cccc(N2C(=O)CCC2=O)c1 | 30.9% (inactive) |
| O=C(NC1CCCCC1)c1cc(C2CC2)on1 | 108% (active) |
| CCc1cccc(C)c1NS(=O)(=O)c1c(C)nc2sccn2c1=O | -3.6% (inactive) |
| COc1ccc(N(C)C(=O)C2CCN(S(=O)(=O)c3cccc4nsnc34)CC2)cc1 | 8.11% (inactive) |
| O=C(Cn1cnc([N+](=O)[O-])n1)NCCc1ccccc1 | 17.3% (active) |
| COc1ccccc1NC(=O)CSc1nc2sc3c(c2c(=O)n1-c1ccccc1)CCN(C)C3 | 35.8% (active) |
| Cc1cc(NC(=O)CSc2nnc(-c3ccc(Cl)s3)o2)no1 | 20.2% (inactive) |
| COc1ccc(NC(=O)CSc2ncnc3[nH]ncc23)cc1 | -13.5% (inactive) |
| O=C(CCS(=O)(=O)c1ccc2c(c1)NC(=O)CS2)NCc1ccccc1Cl | 5.67% (inactive) |
| CC(=O)Nc1ccc(S(=O)(=O)Nc2cc(C)cn(Cc3ccc(C)cc3)c2=O)cc1 | 20.8% (inactive) |
| COc1cccc(N(C(=O)CNC(=O)c2ccco2)C(C(=O)NC2CCCCC2)c2cccnc2)c1 (configuration not stated) | -9.43% (inactive) |
| CC(=O)c1ccccc1OCc1ccc(C(=O)c2ccccc2)cc1 | 10.9% (inactive) |
| CC(=O)Oc1ccc(C(=O)Nc2nccs2)cc1 | 45.7% (active) |
| Cc1cnc(C(=O)OCc2c(C)cc(C(C)(C)C)cc2C)cn1 | -2.67% (inactive) |
| COc1ccc(C)cc1Nc1nc(-c2c(C)[nH]c3ccccc23)cs1 | -3.8% (inactive) |
| CN1c2ccc([N+](=O)[O-])cc2C(C)(C)C12C=Cc1cc(C(=O)O)ccc1O2 (configuration not stated) | 6.92% (inactive) |
| COc1ccc(NC(=O)CC2C(=O)NC3CCCCC3N2C(=O)c2ccc(F)cc2)cc1 (configuration not stated) | -4.42% (inactive) |
| CCOC(=O)C1(CCOC)CCN(Cc2ccc(C(=O)OC)cc2)CC1 | 74.5% (active) |
| Cc1ccc(C(=O)NC23CC4CC(CC(C4)C2)C3)c(Cl)c1 | 6.22% (inactive) |
| COC(=O)/C(C#N)=C/c1occc1C | -2.66% (inactive) |
| CC(C)NC(=O)C(c1ccc(F)cc1)N(C(=O)CCC(=O)Nc1ccccn1)c1ccccc1F (configuration not stated) | -8.5% (inactive) |
| COc1ccc(OC)c(NC(=O)Cc2cccs2)c1 | 9.31% (inactive) |
| CC1CCCC(NC(=O)CN2CCN(Cc3ccc(Cl)cc3)C2=O)C1C (configuration not stated) | -12.5% (inactive) |
| O=C(NCC1CCCO1)c1cc(-c2ccccc2)nc2ccccc12 (configuration not stated) | 15% (inactive) |

| Structure (SMILES) | inhibition |
| --- | --- |
| O=C(CC(NC(=O)c1ccccc1)c1ccccc1)Nc1ccc(F)c(F)c1 (configuration not stated) | 12.4% (inactive) |
| Cc1nnc(SCc2nc3ccccc3nc2C)s1 | -8.09% (inactive) |
| CCn1cc(CN2CCC(n3nccc3NC(=O)CCCc3ccccc3)CC2)c(C)n1 | -4.01% (inactive) |
| Cc1cccc(C(=O)Nc2ccc(C(=O)/C=C/c3cccs3)cc2)c1 | 99.7% (active) |
| CC1CC(C)CN(CCCNC(=O)c2csc3c2CCCCC3)C1 (configuration not stated) | -1.88% (inactive) |
| COc1ccc(/C=C(/NC(=O)c2ccco2)C(=O)Nc2ccc(C(C)=O)cc2)cc1 | -4.34% (inactive) |
| COc1ccc(-c2c3c(=O)n(C)c(=O)n(C)c3cn2-c2cccc(OC)c2)cc1 | 4.73% (inactive) |
| CCC(=O)c1cc2c(cc1NC(=O)c1cccs1)OCCO2 | -21.9% (inactive) |
| CC(Nc1nc(C(F)(F)F)nc2ccccc12)c1cccs1 (configuration not stated) | 29.3% (inactive) |
| O=C(NN=C1CCC(=NNC(=O)c2cccnc2)CC1)c1cccnc1 | 45.2% (inactive) |
| NC(=O)COc1ccccc1C(=O)NC12CC3CC(CC(C3)C1)C2 | -4.22% (inactive) |
| COc1ccccc1-c1sc2ccccc2c1-c1ccc(C(C)=O)cc1 | 24.8% (active) |
| CC(=O)c1nn(-c2cccc(Br)c2)cc1C(=O)c1cccc2ccccc12 | -19.7% (inactive) |
| Cc1nn2cc(-c3ccc(Cl)cc3)cnc2c1Br | 38.8% (active) |
| CC1CC(=O)N(CC(=O)Nc2cccc(Cl)c2)c2ccccc2S1(=O)=O (configuration not stated) | -4.68% (inactive) |
| COc1cc(OC)c(C(=O)NC2CC(C)(C)NC(C)(C)C2)cc1OC | -5.21% (inactive) |
| O=C(NCc1ccccn1)c1ccc2nc(-c3ccco3)c(-c3ccco3)nc2c1 | 5.29% (inactive) |
| Cc1ccc(-c2nc(-c3ccncc3)no2)c(C)c1 | 80.3% (active) |
| Cc1ccc(Cc2cnc(NC(=O)/C(C#N)=C/c3ccc(-c4cccc([N+](=O)[O-])c4)o3)s2)cc1 | 19.7% (inactive) |
| Cc1ccc(C(CNC(=O)Nc2cccc(C)c2)N2CCN(C)CC2)cc1 (configuration not stated) | 1.35% (inactive) |
| O=C(N/N=C/c1cc2c(cc1Br)OCO2)C1COc2ccccc2O1 (configuration not stated) | 77.9% (active) |
| N#Cc1nc(COc2ccc(-c3ccccc3)cc2)oc1NCc1cccnc1 | 56.8% (inactive) |
| O=C(Cn1c(NCCO)nc2ccccc21)c1ccc(Cl)cc1Cl | -8.74% (inactive) |
| COc1ccc(C(=O)OCC(=O)Nc2cccc(C(C)=O)c2)cc1OC | 8.39% (inactive) |
| COc1ccc2oc(=O)c(C(=O)N3CCCc4ccccc43)cc2c1 | -5.55% (inactive) |

| Structure (SMILES) | inhibition |
| --- | --- |
| CN(CCc1ccccc1)c1ccc([N+](=O)[O-])cn1 | -3.15% (inactive) |
| Cc1nc(N2CCOCC2)c2c(C)c(C(=O)Nc3ccc(C(F)(F)F)cc3)sc2n1 | -15.2% (inactive) |
| Cc1cc(O)ccc1-c1cnc2ccccc2n1 | 99.9% (active) |
| COCCn1cnc2c1c(=O)n(CC(=O)NN)c(=O)n2Cc1ccccc1 | 14.2% (inactive) |
| Cn1nnnc1SCC(=O)Nc1nc2ccccc2s1 | 25.2% (inactive) |
| CN(C)c1nnnn1-c1ccc(Cl)cc1 | 32.8% (inactive) |
| COc1ccc(C(=O)COC(=O)c2ccc3ccccc3n2)cc1 | 28.4% (inactive) |
| COc1ccc(C)cc1NC(=S)N1CCOCC1 | -10.3% (inactive) |
| Cc1cc(-n2nc(C)cc2C)n2ncc(-c3ccccc3)c2n1 | 63.4% (active) |
| C[C@H](NC(=O)C1CCN(S(=O)(=O)c2ccccc2)CC1)C(=O)NCc1ccccc1 | -3.31% (inactive) |
| O=S(=O)(c1ccccc1)c1nc(-c2ccccc2)oc1NCCCN1CCOCC1 | -13.1% (inactive) |
| CSc1ncccc1C(=O)NCc1ccccc1Cl | -6.54% (inactive) |
| CCOC(=O)c1cccc(NC(=O)CN2C(=O)C3CC=CCC3C2=O)c1 (configuration not stated) | -2.13% (inactive) |
| CCN1C(=NCCc2cccnc2)N[C@@H](c2ccccc2)[C@H](C(=O)OC)[C@H]1C | 12.2% (inactive) and -9.8% (inactive) |
| CC(c1ccco1)N(C(=O)Nc1ccccc1)C1CCCCC1 (configuration not stated) | 71.5% (inactive) |
| Cn1c(SCC(=O)C(C)(C)C)nnc1-c1ccccn1 | 51.8% (inactive) |
| CC(=O)c1ccc(S(=O)(=O)N2CCC(Oc3ccc(-n4cnnn4)cc3)CC2)cc1 | -8.24% (inactive) |
| Cc1ccc(S(=O)(=O)c2nnn3c2nc(N2CCN(c4ccccn4)CC2)c2ccccc23)cc1 | -12% (inactive) |
| Cc1cc(CNC(=O)C2CCC(=O)N(CCc3ccc(Cl)cc3)C2)no1 (configuration not stated) | -7.54% (inactive) |
| O=C(CN1C(=O)c2cccc3cccc1c23)Nc1ccccc1 | -7.35% (inactive) |
| CCNC(=S)NNC(=O)c1ccc2ncccc2c1 | 38% (inactive) |
| Cc1ccccc1CSc1nnc(-c2cccnc2)n1N | 47.7% (active) |
